Rows were chosen to be rich in hits. Some 6.9% of all compounds tested hit in one or more screens of this group.
JMJD2A Tudor – blocks the human JMJD2A Tudor domain; 4.4% of 390,000 active; O75164; AlphaScreen JMJD2A-Tudor / H3K4me3 peptide binding; Potency, µM (highest dose often 114 µM), without a hit: top-dose activity change, negative = inhibition, hits mostly inhibitors; AID 504339; also: % is scaled to controls: 0 for no effect and ±100 for the full control effect; nearly all actives have a fitted effect of over 50% in size
HP1b chromo inh – HP1-beta chromodomain-methylated histone interaction inhibition; AlphaScreen HP1-beta / biotin-H3K9me3 peptide binding; Potency, µM (doses to about 114 µM), for the others: at the top dose activity change, negative = inhibition, usual class: inhibitors; 0.56% of 390,000 active; AID 540317; also: nearly all actives have a fitted effect of over 70% in size
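AlphaScreen: HP1-beta (50 nM) preformed 30 min with biotin-H3(1-18)K9me3 peptide (50 nM) in PBS pH 7.4, 0.01% Tween-20. Compound added for 30 min at RT, then streptavidin donor/nickel chelate acceptor beads (10 ug/mL) for 30 min.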
VDR inhibitor – blocks the human vitamin D receptor; 0.93% of 400,000 active; VDR-SRC2-3 peptide fluorescence polarization, 2 h; P11473; AID 504847; Potency, µM, for the others: max response, negative = inhibition, actives largely listed as inhibitors; also: % is scaled to controls: 0 for no effect and ±100 for the full control effect
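The screen uses fluorescence polarization to detect compounds that interfere with recruitment of the SRC2-3 coactivator peptide to VDR; plates are read after 2 h at room temperature.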
L3MBTL1 inh – blocks human L3MBTL1. Potency, µM (highest dose often 57.1 µM), for the others: at the top dose activity, negative = inhibition, most hits filed as inhibitors. Q9Y468. 0.66% of 230,000 active. AlphaScreen L3MBTL1–H3K9me1 peptide binding; also: % is scaled to controls: 0 for no effect and ±100 for the full control effect; nearly all actives have a fitted effect of over 60% in size
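AlphaScreen assay: L3MBTL1 (50 nM final) was preincubated 30 min at room temperature with biotinylated H3(1-15)K9me1 peptide (75 nM final), then 30 min with library compounds; streptavidin donor and nickel chelate acceptor beads (10 ug/mL final) added, 30 min dark.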
BAZ2B block – blocks human BAZ2B; 4.4% of 360,000 active; AlphaScreen BAZ2B-H3K14Ac peptide displacement; Q9UIF8; AID 504333; Potency, µM (doses to about 114 µM), for inactives: at the highest dose activity change, negative = inhibition, most hits filed as inhibitors; also: % is scaled to controls: 0 for no effect and ±100 for the full control effect; nearly all actives have a fitted effect of over 60% in size
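AlphaScreen displacement: compounds (up to 110uM) incubated 30 min at room temperature with a preformed 50 nM BAZ2B/50 nM biotinylated H3K14Ac peptide complex in PBS pH 7.4 with Tween-20. Donor and acceptor beads at 10 ug/mL final added, 20 min light-protected before reading.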
PLK1 PBD inh – inhibitors of human PLK1 polo-box domain binding; 2.8% of 360,000 active; Plk1 PBD binding of FITC phosphopeptide, fluorescence polarization; Potency, µM, for inactives: max response, negative = inhibition, actives largely listed as inhibitors; AID 720504; also: series mostly up to about 57 µM; % is scaled to controls: 0 for no effect and ±100 for the full control effect; nearly all actives have a fitted effect of over 65% in size
The depositor's hits bear a star; [ ] = dose if it differs, or a comment. Calls follow the shape of the dose curve; as a rule, active = well fitted curve in the direction sought with a large enough effect; inconclusive = small, poorly fitted or top-dose-only effect, or another doubt; inactive = no such curve, though single readings can be large; an effect the other way counts as inactive or inconclusive. Potency is read from the fitted curve at half-maximal effect.

`CC(=O)Nc1ccc(S(=O)(=O)Nc2cc([N+](=O)[O-])ccc2C)cc1` gave JMJD2A Tudor 10µM*, HP1b chromo inh inconclusive, VDR inhibitor inconclusive, L3MBTL1 inh -3%, BAZ2B block -18% and PLK1 PBD inh 6.7µM*.
COc1ccc(N=NC2C(=O)N(c3ccccc3)N=C2C)cc1 (stereo not drawn) was read as JMJD2A Tudor 7.9µM*, HP1b chromo inh 7.1µM*, VDR inhibitor 0%, BAZ2B block 1.6µM* and PLK1 PBD inh -7%.
COc1ccc(CCNC(=S)Nc2ccc(OC)cc2)cc1 was read as JMJD2A Tudor -22%, HP1b chromo inh -9%, VDR inhibitor -23%, L3MBTL1 inh -1%, BAZ2B block -16% and PLK1 PBD inh 21µM*.
C=CCOC(=O)C(=O)/C=C/c1c(C)n(C)n(-c2ccccc2)c1=O was read as JMJD2A Tudor 4%, HP1b chromo inh 43%, VDR inhibitor -14%, L3MBTL1 inh 10%, BAZ2B block -4% and PLK1 PBD inh -3%.
Screening CN1CCN(C(=O)CCCN2C(=O)/C(=C/c3ccc(Cl)cc3)SC2=S)CC1 returned JMJD2A Tudor inconclusive, HP1b chromo inh -10%, VDR inhibitor -7%, L3MBTL1 inh -1%, BAZ2B block inconclusive and PLK1 PBD inh 0%.
For Cc1ccc(NNC(=S)Nc2ccc(C(C)C)cc2)c(C)c1 the results were JMJD2A Tudor 14µM*, HP1b chromo inh 22µM*, VDR inhibitor -17%, L3MBTL1 inh inconclusive, BAZ2B block 35µM* and PLK1 PBD inh 17µM*.
`Cc1ccc(N=C2NC(=O)/C(=C/C=C/c3ccco3)S2)cc1` gave JMJD2A Tudor 35µM*, HP1b chromo inh inconclusive, VDR inhibitor inconclusive, L3MBTL1 inh inconclusive, BAZ2B block 16µM* and PLK1 PBD inh inconclusive.
Screening Cn1ncc(Cl)c1C(=O)NC(=S)Nc1sc2c(c1C#N)CCCCC2 returned JMJD2A Tudor -11%[11.4 µM], HP1b chromo inh 17%, VDR inhibitor -8%, L3MBTL1 inh -6%, BAZ2B block -1% and PLK1 PBD inh 8.4µM*.
`O=C(NCc1ccccn1)c1cc(Cl)ccc1OCc1ccccc1` gave JMJD2A Tudor -12%, HP1b chromo inh 55%, VDR inhibitor -11%, BAZ2B block 11% and PLK1 PBD inh -8%.
For CC(CN1CCC(O)CC1)c1ccccc1 (stereo not drawn) the results were JMJD2A Tudor 2.8µM*, HP1b chromo inh inconclusive, VDR inhibitor -2%, L3MBTL1 inh -4%, BAZ2B block inconclusive and PLK1 PBD inh -2%.
`Cc1c(Cl)c([N+](=O)[O-])nn1CC(=O)N1CCN(Cc2ccccc2)CC1` gave JMJD2A Tudor -8%, HP1b chromo inh -5%, VDR inhibitor 6%, L3MBTL1 inh 5%, BAZ2B block -10% and PLK1 PBD inh -11%.
Screening O=C1C(F)=CC(COC(c2ccccc2)(c2ccccc2)c2ccccc2)OC1n1cc(F)c(=O)[nH]c1=O (stereo not drawn) returned JMJD2A Tudor 50µM*, HP1b chromo inh -13%, VDR inhibitor 45µM* and PLK1 PBD inh 6µM*.
`COCCCNCCCOc1ccc(C)cc1Br` gave JMJD2A Tudor 3.5µM*, HP1b chromo inh 8%, VDR inhibitor -3%, L3MBTL1 inh -2%, BAZ2B block 50µM* and PLK1 PBD inh -7%.
Screening CN1C=CC=C/C1=C1\SC(=S)N(CC(=O)O)C1=O returned JMJD2A Tudor -11%, HP1b chromo inh 7%, VDR inhibitor 0%, L3MBTL1 inh -11%, BAZ2B block 50µM* and PLK1 PBD inh -7%.
Cc1cc(=O)n(C)c(=O)n1CCCCCCOc1cccc([N+](=O)[O-])c1 was read as JMJD2A Tudor -24%, HP1b chromo inh 8%, VDR inhibitor -2%, L3MBTL1 inh -13%, BAZ2B block -31% and PLK1 PBD inh -2%.
CCCn1c(CCC(=O)Nc2cccc(C)c2C)nc2cccnc21 was read as JMJD2A Tudor -15%, HP1b chromo inh 18%, VDR inhibitor inconclusive and BAZ2B block -9%.
For CCOC(=O)c1c(C)oc2nc(C)nc(NCc3ccc(F)cc3)c12 the results were JMJD2A Tudor 16%, HP1b chromo inh 44%, VDR inhibitor 13% and BAZ2B block 11%[57.1 µM].
Screening O=C(C=Cc1ccccn1)c1ccccc1 returned JMJD2A Tudor -8%, HP1b chromo inh 18%[57 µM], VDR inhibitor 20µM* and PLK1 PBD inh inconclusive.
`CCc1ccccc1NC(=O)c1ccc2c(c1)CCCN2S(C)(=O)=O` gave JMJD2A Tudor -13%, HP1b chromo inh 15%, VDR inhibitor 1% and BAZ2B block 3%.
Screening COc1ccc(C(=O)/C=C2\Sc3ccccc3N2C)cc1 returned JMJD2A Tudor 30%, HP1b chromo inh 85%, VDR inhibitor 3%, L3MBTL1 inh 35%, BAZ2B block 16% and PLK1 PBD inh inconclusive.
Screening Cc1[nH]c2ccccc2c1C(=O)C(=O)NCCc1ccc(S(N)(=O)=O)cc1 returned JMJD2A Tudor -7%, HP1b chromo inh 26%, VDR inhibitor 12%, L3MBTL1 inh 5%, BAZ2B block 4% and PLK1 PBD inh -7%.
For COc1ccc(C(=O)NCc2nc(-c3cccc(C)c3)no2)cc1OC the results were JMJD2A Tudor -7%, HP1b chromo inh 23%, VDR inhibitor -1% and BAZ2B block 0%.
`CC(C)(C)CC(=O)Nc1nnc(C(F)(F)F)s1` gave JMJD2A Tudor -7%, HP1b chromo inh 23%, VDR inhibitor -15%, L3MBTL1 inh 5%, BAZ2B block -3% and PLK1 PBD inh -4%.
`Cc1nn(CCCC(=O)Nc2sc3c(c2C#N)CCC3)c(C)c1[N+](=O)[O-]` gave JMJD2A Tudor inconclusive, HP1b chromo inh inconclusive, VDR inhibitor inconclusive, L3MBTL1 inh -6%, BAZ2B block inconclusive and PLK1 PBD inh 30µM*.
For CS(=O)(=O)c1ccc(Cl)c(NC(=O)C2CC(=O)N(Cc3ccccc3)C2)c1 (stereo not drawn) the results were JMJD2A Tudor 89µM*, HP1b chromo inh -24%, VDR inhibitor -7%, BAZ2B block inconclusive and PLK1 PBD inh -26%.
CN(CCO)c1ccc(C(C(=O)c2ccccc2)c2ccc(N(C)CCO)cc2)cc1 was read as JMJD2A Tudor 45µM*, HP1b chromo inh inconclusive, VDR inhibitor 6%, L3MBTL1 inh inconclusive, BAZ2B block 45µM* and PLK1 PBD inh -10%.
CCOC(=O)C1=C(C)N=c2s/c(=C\c3ccc(OCC(=O)O)cc3)c(=O)n2C1c1ccc(Cl)cc1 (stereo not drawn) was read as JMJD2A Tudor 20µM*, HP1b chromo inh 40µM*, VDR inhibitor 79µM*, L3MBTL1 inh inconclusive, BAZ2B block 7.9µM* and PLK1 PBD inh 10%.
Screening OCCC1CCCCN1CC(O)COCc1ccc(Cl)cc1 (stereo not drawn) returned JMJD2A Tudor 22µM*, HP1b chromo inh inconclusive, VDR inhibitor -2%, BAZ2B block inconclusive and PLK1 PBD inh -15%.

Bioassay records (PubChem)
